Assay [1] in a line: compounds binding Alexa647 anti-His antibody – biochemical, small-molecule microarray, 635 nm fluorescence, artefact control for SMM control protein annotation, primary screen (AID 1128).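 Further: score merges feature fluorescence with signal-to-noise for each printed compound spot.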 Conditions: higher = more signal.
Assay [2] relates to Human papillomavirus type 1a E7 protein (residues 1-88). The assay can be described thus: HPV1a E7 small-molecule binders, primary screen, biochemical, small-molecule microarray, residues 1-88, 635 nm (AID 1129). Conditions: small-molecule microarray binding, fluorescence 635 nm; higher = more signal.
Assay [3] deals with Focal adhesion kinase 1 (Homo sapiens) (UniProt Q05397). The assay can be described thus: PTK2 protein binding on printed compound slides – biochemical, small-molecule microarray, 635/667 nm fluorescence, BSA, DTT, primary screen (AID 1130).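 Further: composite of spot emission at 667 nm and signal to noise over triplicate slides.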 Conditions: 635 nm fluorescence, higher = more signal.
The subject of assay [4] is Fibrinogen (Alexa647-labelled). Briefly: Alexa647-fibrinogen binding to printed small molecules – biochemical, small-molecule microarray, 635/667 nm fluorescence, artefact control for SMM control-protein annotation, profiling panel (AID 1131).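 Further: z-score merges 667 nm fluorescence with per-spot signal-to-noise over triplicate slides.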 Particulars: fibrinogen-A647 binding fluorescence, higher = more signal.
Assay [5] has as its target Follistatin (Homo sapiens) (UniProt P19883). Briefly: FST protein binding to printed compounds – biochemical, small-molecule microarray, 635/667 nm fluorescence, primary screen (AID 1132). Particulars: 635 nm fluorescence, higher = more signal.
Assay [6] concerns the target Fibroblast growth factor 2 (Homo sapiens) (UniProt P09038). The assay can be described thus: basic fibroblast growth factor binding to printed compounds – biochemical, small-molecule microarray, 635/667 nm fluorescence, primary screen (AID 1133). Particulars: FGF2, fluorescence 635/667, higher = more signal.
Assay [7] is described as follows: JC-1 mitochondrial potential readout, lung cancer cells – cell-based, A549, JC-1 fluorescence, basal, 24 h, 100 nL, profiling panel (AID 1138).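 Further: A549 lung adenocarcinoma cells under basal conditions with no added stimulus; test concentration not given here.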 Conditions: higher = more signal.
Assay [8] concerns Lefty1. The assay can be described thus: Lefty1 protein binding to printed compounds – biochemical, small-molecule microarray, 635/667 nm fluorescence, primary screen (AID 1139). Particulars: fluorescence 635/667, higher = more signal.
Assay [9] relates to wheat germ agglutinin (Triticum aestivum), Alexa647-labelled. Briefly: Alexa647-WGA lectin binding to printed small molecules – biochemical, small-molecule microarray, 635/667 nm fluorescence, artefact control for SMM control-protein annotation, profiling panel (AID 1140).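 Further: score merges 667 nm feature emission with signal to noise over triplicate slides.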 Conditions: WGA-A647 binding, 635 nm fluorescence, higher = more signal.
Assay [10] deals with Luciferin 4-monooxygenase (Photinus pyralis) (UniProt P08659). The assay can be described thus: inhibition of purified Photinus pyralis luciferase – biochemical, luminescence, purified enzyme, 2006 set, primary screen (AID 1141).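 Further: cell-free assay with purified firefly luciferase at 100 ng per well in PBS; test concentration not given here.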 Particulars: purified firefly luciferase, SteadyGlo luminescence, 30 min; higher = more signal, called active from +8 up or from −8 down.
For assay [11], the system named is Wnt5a (protein binding on small-molecule microarray). The assay can be described thus: small molecules binding Wnt5a protein – biophysical, small-molecule microarray, 635/667 nm fluorescence, primary screen (AID 1142).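 Further: fluorescence read at 667 nm with signal to noise per printed feature.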 Particulars: 635 nm fluorescence, higher = more signal.
Assay [12] can be described thus: ATP-based viability of Huh7 replicon cells – cell-based, CellTiter-Glo luminescence, basal, 48 h, cytotoxicity control for HCV replication inhibitor project, primary screen (AID 1143).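 Further: Huh7 hepatoma cells carrying a hepatitis C replication reporter with no stimulus; test concentration not given here.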 Conditions: higher = more signal, called active from +8 up or from −8 down. (Replicon systems follow genome replication, usually without infectious particles.)
Assay [13] is described as follows: Pseudomonas biofilm growth suppression – PAO1 strain, BacTiter-Glo luminescence, LB-PBS, primary screen (AID 1144). Particulars: P. aeruginosa PAO1 biofilm, 12 h, higher = more signal.
Assay [14] can be described thus: basal CRE-LacZ reporter activity in PC12 – cell-based, unstimulated, primary screen (AID 1145). Conditions: no forskolin, luminescence, 4.5 h, higher = more signal, called active from +8 up or from −8 down.
Assay [15] is described as follows: forskolin-driven CRE-LacZ activity in PC12 – cell-based, CRE-LacZ reporter, forskolin-stimulated, primary screen (AID 1146).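 Further: PC12 cells with 6xCRE LacZ reporter stimulated by forskolin 10 µM; beta-galactosidase reporter signal reflecting CREB driven transcription.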 Conditions: luminescence, 4.5 h, higher = more signal, called active from +8 up or from −8 down.
Assay [16] addresses Streptavidin (Streptomyces avidinii) (UniProt P22629). Briefly: compounds binding control protein streptavidin – biophysical, small-molecule microarray, 635/667 nm fluorescence, artefact control for SMM compound annotation, primary screen (AID 1147).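 Further: signal reflects streptavidin binding to arrayed compounds as a control protein.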 Particulars: higher = more signal.
The nature of assay [17]: probe aInhba binding on compound microarray – biochemical, small-molecule microarray, 635/667 nm fluorescence, primary screen (AID 1148).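 Further: score merges 667nm spot fluorescence with signal-to-noise for antibody binding to printed compounds.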 Particulars: higher = more signal.
Assay [18] addresses Torsin-1A (Homo sapiens) (UniProt O14656). The assay can be described thus: TOR1A wild-type binding on microarray – cell lysate, small-molecule microarray, lysate, 635/667 nm, primary screen (AID 1149). Conditions: COS7 hTOR1A-WT lysate, 635 nm fluorescence, higher = more signal.
For assay [19] the target is unchanged. Briefly: torsin A mutant lysate binding on microarrays – cell lysate, small-molecule microarray, COS7 lysate, 635/667 nm fluorescence, primary screen (AID 1150).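 Further: score pools 667 nm emission and signal to noise measuring lysate protein binding.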 Conditions: COS7 hTOR1A mutant lysate, 635 nm fluorescence, higher = more signal.
The subject of assay [20] is Sonic hedgehog protein (Shh). The assay can be described thus: Sonic hedgehog microarray binding compounds – biochemical, small-molecule microarray, 635/667 nm fluorescence, primary screen (AID 1151).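 Further: Shh protein binding to compounds spotted on small-molecule microarray slides; score combines spot fluorescence intensity with signal-to-noise across triplicate slides.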 Particulars: 635 nm fluorescence, higher = more signal.

The source made the active and inactive calls. Unless noted, how the calls were made is not given here.

Chain of Luciferin 4-monooxygenase (Photinus pyralis) (P08659 whole entry, looked up): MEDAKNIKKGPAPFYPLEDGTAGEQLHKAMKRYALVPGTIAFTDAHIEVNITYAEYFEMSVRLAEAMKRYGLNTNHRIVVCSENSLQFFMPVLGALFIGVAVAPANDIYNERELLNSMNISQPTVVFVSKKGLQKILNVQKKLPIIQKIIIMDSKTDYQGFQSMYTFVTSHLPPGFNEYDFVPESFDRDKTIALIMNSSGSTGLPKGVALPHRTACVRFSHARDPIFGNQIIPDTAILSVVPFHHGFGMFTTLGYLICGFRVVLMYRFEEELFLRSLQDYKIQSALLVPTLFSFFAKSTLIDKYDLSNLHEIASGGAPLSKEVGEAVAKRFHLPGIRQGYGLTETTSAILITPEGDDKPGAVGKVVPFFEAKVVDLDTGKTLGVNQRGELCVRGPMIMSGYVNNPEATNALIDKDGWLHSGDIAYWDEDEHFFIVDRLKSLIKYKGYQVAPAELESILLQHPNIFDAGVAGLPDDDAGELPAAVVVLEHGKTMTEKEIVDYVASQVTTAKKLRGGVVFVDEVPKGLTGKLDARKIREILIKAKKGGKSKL
Chain of Focal adhesion kinase 1 (Homo sapiens) (Q05397 whole entry, looked up): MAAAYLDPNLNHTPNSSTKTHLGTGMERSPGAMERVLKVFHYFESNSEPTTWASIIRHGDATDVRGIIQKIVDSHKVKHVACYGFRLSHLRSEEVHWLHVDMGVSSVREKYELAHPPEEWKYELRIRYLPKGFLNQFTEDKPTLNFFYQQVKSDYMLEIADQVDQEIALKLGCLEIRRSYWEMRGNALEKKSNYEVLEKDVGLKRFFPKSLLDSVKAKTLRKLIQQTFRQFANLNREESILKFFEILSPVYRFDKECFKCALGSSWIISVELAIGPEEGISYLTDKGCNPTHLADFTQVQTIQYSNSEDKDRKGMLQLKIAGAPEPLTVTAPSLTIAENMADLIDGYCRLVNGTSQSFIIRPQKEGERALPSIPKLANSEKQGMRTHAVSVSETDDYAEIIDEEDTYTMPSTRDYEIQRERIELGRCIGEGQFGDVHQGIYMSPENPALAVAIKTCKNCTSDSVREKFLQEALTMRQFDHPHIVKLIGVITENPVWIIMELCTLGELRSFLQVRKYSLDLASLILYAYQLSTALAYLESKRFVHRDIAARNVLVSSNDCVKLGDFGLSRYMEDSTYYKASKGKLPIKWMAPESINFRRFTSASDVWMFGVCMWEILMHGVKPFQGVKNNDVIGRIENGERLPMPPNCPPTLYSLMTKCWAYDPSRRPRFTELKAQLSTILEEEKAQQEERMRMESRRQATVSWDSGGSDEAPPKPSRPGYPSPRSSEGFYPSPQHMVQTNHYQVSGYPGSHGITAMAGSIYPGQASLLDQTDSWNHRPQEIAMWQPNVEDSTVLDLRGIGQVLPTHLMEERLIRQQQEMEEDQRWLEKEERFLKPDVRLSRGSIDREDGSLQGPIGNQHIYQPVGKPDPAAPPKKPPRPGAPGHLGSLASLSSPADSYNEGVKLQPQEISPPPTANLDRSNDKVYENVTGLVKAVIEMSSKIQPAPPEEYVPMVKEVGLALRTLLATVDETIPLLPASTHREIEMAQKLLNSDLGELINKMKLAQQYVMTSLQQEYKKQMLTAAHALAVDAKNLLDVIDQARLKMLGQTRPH
Chain of Follistatin (Homo sapiens) (P19883 whole entry, looked up): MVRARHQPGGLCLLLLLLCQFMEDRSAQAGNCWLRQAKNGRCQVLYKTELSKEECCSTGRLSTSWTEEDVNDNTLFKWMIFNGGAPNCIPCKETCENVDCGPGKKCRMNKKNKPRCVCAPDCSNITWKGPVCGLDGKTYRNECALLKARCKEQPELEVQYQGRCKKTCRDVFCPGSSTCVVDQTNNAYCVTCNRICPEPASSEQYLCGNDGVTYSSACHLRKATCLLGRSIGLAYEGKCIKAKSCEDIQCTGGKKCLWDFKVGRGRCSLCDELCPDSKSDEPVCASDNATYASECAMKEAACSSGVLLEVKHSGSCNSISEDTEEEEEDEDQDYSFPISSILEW
Chain of Torsin-1A (Homo sapiens) (O14656 whole entry, looked up): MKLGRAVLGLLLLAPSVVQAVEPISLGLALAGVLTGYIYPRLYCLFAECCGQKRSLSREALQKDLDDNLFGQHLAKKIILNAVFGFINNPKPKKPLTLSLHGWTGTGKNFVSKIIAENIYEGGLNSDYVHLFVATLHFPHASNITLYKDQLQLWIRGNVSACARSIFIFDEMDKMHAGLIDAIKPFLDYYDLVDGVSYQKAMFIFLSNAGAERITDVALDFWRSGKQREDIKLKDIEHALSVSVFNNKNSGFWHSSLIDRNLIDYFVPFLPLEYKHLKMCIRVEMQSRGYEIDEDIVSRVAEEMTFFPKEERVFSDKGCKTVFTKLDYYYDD
Chain of Streptavidin (Streptomyces avidinii) (P22629 whole entry, looked up): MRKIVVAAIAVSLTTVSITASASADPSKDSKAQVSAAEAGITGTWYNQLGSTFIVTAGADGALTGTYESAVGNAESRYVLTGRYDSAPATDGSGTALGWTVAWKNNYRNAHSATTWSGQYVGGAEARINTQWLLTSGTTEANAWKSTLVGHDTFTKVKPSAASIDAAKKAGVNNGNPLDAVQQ
Chain of Fibroblast growth factor 2 (Homo sapiens) (P09038 whole entry, looked up): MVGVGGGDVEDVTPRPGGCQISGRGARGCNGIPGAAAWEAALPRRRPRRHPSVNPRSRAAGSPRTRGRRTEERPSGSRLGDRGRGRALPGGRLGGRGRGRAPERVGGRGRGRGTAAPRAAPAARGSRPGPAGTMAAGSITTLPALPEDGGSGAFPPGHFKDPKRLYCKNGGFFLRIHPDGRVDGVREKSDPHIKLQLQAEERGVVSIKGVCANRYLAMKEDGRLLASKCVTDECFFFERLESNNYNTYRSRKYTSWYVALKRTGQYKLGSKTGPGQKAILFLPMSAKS

Consider `COc1cc2c(cc1OC)CN(C(=O)[C@H]1[C@@H]3C(=O)O[C@@H](c4ccccc4)[C@@H](c4ccccc4)N3[C@@H](c3ccc(OCCO)cc3)[C@]13C(=O)Nc1ccc(C#CC4(O)CCCCCC4)cc13)CC2`, for which the composite z-score was 1.91 in assay [1]; 1.21 in [2]; -0.109 in assay [3]; 0.819 in assay [4]; 1.46 in assay [5]; 1.38 in assay [6]. Besides, the composite z-score was found to be 1.35 in [8]; 1.18 in [9]; 0.928 in assay [11]; 1.54 in assay [16]; 1.23 in [17]; 0.765 in assay [18]. Further, the figures for the composite z-score in [19] and in assay [20] were 1.85 and 1.96, respectively. Also, the z-score in [7] was -1.42; in [10], -1.15 (inactive); in assay [12], -0.425 (inactive); in assay [13] it was -1.33 (inactive); in [14] it was -0.438 (inactive); in assay [15] it was 0.195 (inactive).

As for `O=C1O[C@@H](c2ccccc2)[C@@H](c2ccccc2)N2[C@@H](c3ccccc3OCCO)[C@]3(C(=O)Nc4ccccc43)[C@@H](C(=O)NC[C@H](O)c3ccccc3)[C@H]12`, the composite z-score in assay [1] was -0.27; in assay [2], 1.19; in [3], 0.682; in [4], -0.0424; in assay [5], -0.185; in [6], -0.452. The composite z-score was -0.373 in [8]; -0.545 in [9]; -0.123 in assay [11]; -0.625 in [16]; -0.149 in assay [17]; 0.604 in assay [18]. Also, the composite z-score in [19] was 0.297; in assay [20], 0.0935. Also, the z-score is 0.171 in [7]; 0.0121 (inactive) in assay [10]; -6.2 (inactive) in assay [12]; -0.668 (inactive) in assay [13]; 0.209 (inactive) in [14]; 4.03 (inactive) in assay [15].

Consider `CCOC(=CC(=O)OC)CC(O)c1cccc(Cl)c1` (stereo not given), for which the composite z-score in assay [1] is 1.83; in assay [2] it was 1.15; in assay [3], 0.702; in assay [4], -0.76; in assay [5], -0.23; in assay [6] it was -0.745. In addition, the composite z-score in assay [8] is -0.417; in assay [9], 1.22; in [11], -0.256; in assay [16], -0.668; in assay [17], -0.204; in [18] it was 1.31. The composite z-score in assay [19] is 0.522; in assay [20], -0.41. For the same compound, the z-score in assay [7] is 1.32; in assay [10], -0.135 (inactive); in assay [12], -3.84 (inactive); in assay [13], 0.114 (inactive); in assay [14] it was 0.584 (inactive); in [15] it was -0.216 (inactive).

Turning to `O=C1OCCC=C[C@H]2OC34C=CCN(c5ccc(Cl)cc5)C(=O)[C@H]3N(CCCCCO)C(=O)[C@@H]4C12` (stereo not given in full), the composite z-score in assay [1] is 3.41; in assay [2], -0.457; in [3], -0.226; in assay [4], -0.929; in [5], -0.514; in assay [6] it was -0.297. The composite z-score in assay [8] was -0.314; in assay [9] it was -0.21; in assay [11] it was -0.244; in [16], -0.654; in assay [17] it was -0.0986; in assay [18], 0.0095. In addition, the composite z-score worked out at 1.05 in assay [19] and 0.58 in [20]. Also, the z-score in [7] was 2.6; in [10], -1.31 (inactive); in assay [12], -0.091 (inactive); in assay [13] it was -0.622 (inactive); in [14], 0.187 (inactive); in [15], -0.382 (inactive).

In the case of `C=CCOC(=O)[C@H]1[C@@H]2C(=O)O[C@@H](c3ccccc3)[C@@H](c3ccccc3)N2[C@@H](c2ccc(OCCOC(=O)[C@H]3C[C@H]4C(=O)N[C@@H](Cc5ccccc5)C(=O)N4[C@H]3c3ccc(O)cc3)cc2)[C@]12C(=O)Nc1ccc(I)cc12`, the composite z-score in [1] is 0.951; in assay [2], 1.14; in [3], 0.665; in assay [4] it was 0.565; in assay [5], 1.32; in assay [6], 1.29. Also, the composite z-score in assay [8] was 1.69; in [9], 0.958; in [11], 0.72; in assay [16] it was 0.133; in assay [17] it was -0.0567; in assay [18], 0.586. Also, the composite z-score turned out to be 0.691 in [19] and 2.32 in assay [20]. Besides, the z-score is -0.395 in [7]; -0.649 (inactive) in assay [10]; -0.918 (inactive) in [12]; -0.707 (inactive) in [13]; 1.09 (inactive) in assay [14]; 0.204 (inactive) in [15].

`COc1ccccc1CN1C(=O)c2ccccc2[C@@H](C(=O)NC(C)C)[C@@H]1c1ccc(CO)cc1`: the composite z-score in assay [1] amounted to 1.73; in assay [2], 1.15; in assay [3], 0.476; in assay [4] it was 1.01; in assay [5], 1.33; in [6], 1.32. Further, the composite z-score was 0.456 in [8]; 0.112 in assay [9]; 0.428 in [11]; 0.131 in assay [16]; 0.46 in [17]; -0.0764 in assay [18]. Also, the figures for the composite z-score in [19] and in [20] were 0.0096 and 1.84, respectively. The z-score in assay [7] was 1.43; in [10], -0.586 (inactive); in [12], -0.486 (inactive); in assay [13] it was 0.464 (inactive); in assay [14], -0.735 (inactive); in assay [15] it was -0.784 (inactive).

Consider `COc1ccc([Si](C)(C)[C@H]2[C@H](CC(=O)N3Cc4ccccc4C[C@H]3CO)O[C@@]3(C(=O)N(Cc4cccc(N5CCCCC5=O)c4)c4ccccc43)[C@@H]2C)cc1`, for which the composite z-score worked out at 1.57 in assay [1]; 0.307 in [2]; 0.566 in assay [3]; 0.378 in assay [4]; 1.3 in assay [5]; 1.58 in [6]. Moreover, the composite z-score was 1.53 in assay [8]; 0.292 in [9]; 0.329 in [11]; -0.0717 in assay [16]; 0.0422 in assay [17]; 0.849 in assay [18]. Besides, the composite z-score in assay [19] came to 0.431; in [20] it was 2.15. Further, the z-score in assay [7] was 0.925; in [10] it was -0.0418 (inactive); in assay [12], -3.48 (inactive); in assay [13], -0.185 (inactive); in assay [14], 2.21 (inactive); in [15] it was 0.114 (inactive).

`NC(=O)NCC#Cc1ccc2c(c1)[C@]1(C(=O)N2)[C@H](c2ccc(O)cc2)N2[C@H](c3ccccc3)[C@H](c3ccccc3)OC(=O)[C@H]2[C@@H]1C(=O)Nc1nc2ccccc2s1`: the composite z-score was -0.185 in assay [1]; 0.622 in assay [2]; -0.15 in assay [3]; 0.666 in assay [4]; 1.44 in [5]; 1.49 in [6]. The composite z-score was 0.9 in assay [8]; 0.717 in assay [9]; 0.303 in assay [11]; 0.106 in assay [16]; -0.0018 in [17]; 0.374 in [18]. Moreover, the composite z-score was -0.0346 in assay [19] and 1.09 in [20]. Also, the z-score in assay [7] is -2.24; in assay [10], -1.49 (inactive); in [12] it was -0.623 (inactive); in [13], -1.41 (inactive); in assay [14] it was -0.788 (inactive); in assay [15], -0.988 (inactive).
